Assay results as given in publication PMC13494018.

B1: design_602_0a1f3d3d-7d26-454b-9b34-ebe8ef9bc7d4_149_dldesign_0_cycle1_af2pred (protein)
chain: VVEKALKEMEKYIEKAKEEAIKINPKAKEYIEKRAKRIREEAKKGAEEAKKLYKEDPEKGKEKAKEALKKTKGLAESLIEHAKFSAK
B2: design_602_0a1f3d3d-7d26-454b-9b34-ebe8ef9bc7d4_194_dldesign_0_cycle1_af2pred (protein)
chain: AVEAAIEALEELAKKAPPELAEYLKRTAEAAKKAGEKVLRYAVRAAAYATIALEGSPEVAAEAIKKAKEQAEKAEKIAKE
B3: design_602_0a1f3d3d-7d26-454b-9b34-ebe8ef9bc7d4_595_dldesign_0_cycle1_af2pred (protein)
chain: AAAVKAKMQAIAAAAKDAAKRAKEVAEKTGSTEAEADAVRAQHLSDAATINANGTQAQADAAQARLDVLKARAEKLEKEAKE
B4: design_602_0a1f3d3d-7d26-454b-9b34-ebe8ef9bc7d4_204_dldesign_0_cycle1_af2pred (protein)
chain: SEEEKKKELLEKTEENKKYLEELRKKYEADPSYKVEAATAEAGVKAAEEAKGENFEEAAEKAQKAYNTFKRMEEAEEEAKKRA
B5: design_601_c3fd07b4-2f34-4ad8-bd4e-2749faf628eb_2299_dldesign_0_cycle1_af2pred (protein)
chain: MEAKEKAEKAIKRAKEIGEKLIKKVAFNPEAAEKVKKLTEEAIEAIKKDPEEGIKKGAEILQKAREYAAEVLAKN
B6: design_602_0a1f3d3d-7d26-454b-9b34-ebe8ef9bc7d4_19_dldesign_0_cycle1_af2pred (protein)
chain: MEEEEELKKKKEELLKLKKKLEEAYDIAAELAAKNPEYLDEVLEKYREGLRYLKLGGENPENYEEYYEKAKEKLKEIEEIAKKLK
B7: design_602_0a1f3d3d-7d26-454b-9b34-ebe8ef9bc7d4_576_dldesign_0_cycle1_af2pred (protein)
chain: AEAEKQAALAEASQLLLEANSFAKWVSEYAKELGQEDIAKKAEEAGKEYTKKAKAYIKAGKAEEAKKEAEKLLEEAEKLYKEAKEKA
B8: design_602_0a1f3d3d-7d26-454b-9b34-ebe8ef9bc7d4_487_dldesign_0_cycle1_af2pred (protein)
chain: EEEKRIEEAKKKAREAAEKAREYGKKIIKLGYDPKKAAELAQKAQEARAEAEALPEKAEEAAKKAKEAAEELEKLLKEAEA
B9: design_601_c3fd07b4-2f34-4ad8-bd4e-2749faf628eb_2221_dldesign_0_cycle1_af2pred (protein)
chain: GAAEEAKKALKEAKERIEKVATPETKEFHEKLKEEMEKKVKELMAGDPVEGAKAAAKAAAAYAQEAYEASAEARAKEIIKK
B10: design_602_0a1f3d3d-7d26-454b-9b34-ebe8ef9bc7d4_348_dldesign_0_cycle1_af2pred (protein)
chain: IDVKATADKFLKATEEAAKKDAELGKKTAKKAIYTLDVLGEADPEYKEYTDKKKEEIKKTLAELTAKQKAKE
B11: design_602_0a1f3d3d-7d26-454b-9b34-ebe8ef9bc7d4_766_dldesign_0_cycle1_af2pred (protein)
chain: GELEALAERAAELVLDPEKAEEGVALVVERLRALTDPAEIARLVQLVQQALAEAAAKNPEKAAQLRAAAKRVVEAAREIVAEKAAAA
B12: design_602_0a1f3d3d-7d26-454b-9b34-ebe8ef9bc7d4_127_dldesign_0_cycle1_af2pred (protein)
chain: AEEERRKALAKKRAERAKALAVEAKKEGNEEAAKYYEKAAELYAKAAEAPPEERGKLVDEAVEYYGEGELEKIKFK
B13: design_601_c3fd07b4-2f34-4ad8-bd4e-2749faf628eb_2458_dldesign_0_cycle1_af2pred (protein)
chain: MEKAKEEALKLIKELLEATKLPKGKASQIALELAAEADWLAKKSSPEAAELFNALAEAARAVVKDKEKGKELAKKVKEKVEK
B14: design_601_c3fd07b4-2f34-4ad8-bd4e-2749faf628eb_1838_dldesign_0_cycle1_af2pred (protein)
chain: SMAEEILKEFLELAKVMAEDPEKGAKLFAEKVKELDPSIYPFAEAAAKKAAEEGAPLEELERAARAFANVVTT
B15: design_602_0a1f3d3d-7d26-454b-9b34-ebe8ef9bc7d4_1060_dldesign_0_cycle1_af2pred (protein)
chain: GEEKEKKVEEIEKKAKEEAKKYAEEIAKALKDPEKMKKIATEATDKLLEMAEEMVETDKKAGKKAAEMIREGLRIMKETYEKERKKA
B16: design_602_0a1f3d3d-7d26-454b-9b34-ebe8ef9bc7d4_1317_dldesign_0_cycle1_af2pred (protein)
chain: MEEKKEEEARKVAHEAFRVAALAENVASAAEKKGDEEIAKKAKEARKTAEKAMELAREGNVKEARKLAKEARKVVEELRKKLEA
B17: design_602_0a1f3d3d-7d26-454b-9b34-ebe8ef9bc7d4_533_dldesign_0_cycle1_af2pred (protein)
chain: SLKEELAEKAEEKAKKAVEALKAYAKADPSKAEEMAAAAKKVKEAAERGKKGNVQEAGSAEVLAESALSAAEKKLKEL
B18: design_601_c3fd07b4-2f34-4ad8-bd4e-2749faf628eb_1863_dldesign_0_cycle1_af2pred (protein)
chain: SEYEKELAKAEAFVKEALKKSKEEFIAETKKLFEEGSPVYQSALMRALTKAAKEYKDDPEKQKKALDARDTIVD
B19: design_602_0a1f3d3d-7d26-454b-9b34-ebe8ef9bc7d4_268_dldesign_0_cycle1_af2pred (protein)
chain: VEEKAKKYIEEAKKKAKEMKELGKKNPAAKENYDAAAKVWETAAKEIEKDPSKAEEYEKKAKKTIAVLLDAANAEL
B20: design_601_c3fd07b4-2f34-4ad8-bd4e-2749faf628eb_2331_dldesign_0_cycle1_af2pred (protein)
chain: HMEEEAYKAKVEKAKAAMKEAADKLVSDPEAAKKQITQIAKDTAKELIATGTPAGKAAAQDALAEATAAKTELDKKAK
B21: design_601_c3fd07b4-2f34-4ad8-bd4e-2749faf628eb_1417_dldesign_0_cycle1_af2pred (protein)
chain: EEEKLKEAAKRLHEAREKTNEAEQKLKLEGKKNAEELKKELEAAAKVAKAVAEEVKANPEYAKIAETLAKRAEKAAQEA
B22: design_602_0a1f3d3d-7d26-454b-9b34-ebe8ef9bc7d4_990_dldesign_0_cycle1_af2pred (protein)
chain: MDKDGIAYSIKAKHIAEAALILGEKSTPEMAEVFKEVAELAKEAAEAALKDAETGKKLLKEVLKKAREAKKKAEEAKKA
B23: design_602_0a1f3d3d-7d26-454b-9b34-ebe8ef9bc7d4_1205_dldesign_0_cycle1_af2pred (protein)
chain: LKERIEKLKEEGKKLEEEAEEMKDKDASAKLYQLAHAALAAAKRAEEALKAGNKEEAEKYLKIGEEAVKKGKEILKKGKA
B24: design_601_c3fd07b4-2f34-4ad8-bd4e-2749faf628eb_1955_dldesign_0_cycle1_af2pred (protein)
chain: MEQEKKDEELLKKVKELGKEATEKSLEDPEKAKEYRKKLIEEAKKAAAEASPEYAKKIAEEAQKAQEEITEAQVEGEKKKK
B25: design_602_0a1f3d3d-7d26-454b-9b34-ebe8ef9bc7d4_881_dldesign_0_cycle1_af2pred (protein)
chain: EKEKAAKKIAELMDKAYDLISDGGEAEIKKGKELAKEAVKLGKEAGPELAKKAEKGLRALERLAEETEKALKK
B26: design_602_0a1f3d3d-7d26-454b-9b34-ebe8ef9bc7d4_299_dldesign_0_cycle1_af2pred (protein)
chain: EIGKIVDEALEKILELQAEAKKAGKEAAKEVDKVRKEMIKEAKKMAKEGKSAEEVKKFAEEKVEEAKKIAEEAKKK
B27: design_601_c3fd07b4-2f34-4ad8-bd4e-2749faf628eb_2023_dldesign_0_cycle1_af2pred (protein)
chain: MREEIIKAIKEAVKELKKLGKLAKEAKKKNPEIGKEAEKDAKKLQKELFEALSSENAVEKLKEVKEKTKKKIEEIKKKVEE
B28: design_601_c3fd07b4-2f34-4ad8-bd4e-2749faf628eb_2283_dldesign_0_cycle1_af2pred (protein)
chain: AAAEDEAKRALAKKKAEEAKKLAKEAVEGNAEKAEKAAKELEKILKELRALGKAASPAAKAALTAAAHTAAEAYAEAYSAAVVKKEKE
B29: design_601_c3fd07b4-2f34-4ad8-bd4e-2749faf628eb_1953_dldesign_0_cycle1_af2pred (protein)
chain: AVAAKAQAALDRTAALREKHPEAKEYLDKAEEEAKKALADPANAAEYLKKAANYLQEAYQEASEYEFKKK
B30: design_601_c3fd07b4-2f34-4ad8-bd4e-2749faf628eb_1497_dldesign_0_cycle1_af2pred (protein)
chain: SMEEEEQRRRAIEELKRLMELADKSPSEIAKATREAVAATPLYAERIRKVGTAMMFNPEEGKKLAEEAIKELE
B31: design_602_0a1f3d3d-7d26-454b-9b34-ebe8ef9bc7d4_95_dldesign_0_cycle1_af2pred (protein)
chain: MEELAKKAEEVVEESGEALAKAPREKWPEISELRHESLRALREAGENPETREEHLKEGEKYLEEAKKLAEKGAKE
B32: design_601_c3fd07b4-2f34-4ad8-bd4e-2749faf628eb_1485_dldesign_0_cycle1_af2pred (protein)
chain: GYKERAKKEIEEAKKNLEKAKADPSTAVSLLTDAIAHANAAKSLAEKLEKTDPETGKELIEEAKEIREEAKKVLAERNAA
B33: design_602_0a1f3d3d-7d26-454b-9b34-ebe8ef9bc7d4_418_dldesign_0_cycle1_af2pred (protein)
chain: SEEAKKLAEEAKKEMGNIRLDAYDKASEVNVEEAKKIFEEAKEKIEKIAKETAELVPEYAEEILKGGEKAMKALERAAKDIEKAE
B34: design_602_0a1f3d3d-7d26-454b-9b34-ebe8ef9bc7d4_1230_dldesign_0_cycle1_af2pred (protein)
chain: AEAEKKAKEAVKLAEKYYEKAKELAKEAEKDPKLKEAAKKIKKDAEEIKKALEKGIKEGNEVEAAQTSKSLYRAAEAEYKRAKK
B35: design_602_0a1f3d3d-7d26-454b-9b34-ebe8ef9bc7d4_244_dldesign_0_cycle1_af2pred (protein)
chain: AAAEAAKAKVKAIAAKSYAKNPEAGQYITLALAFAKRGDLEEALASLDEAEKEDPTNYPEARAAVLAYYAALKA
B36: design_601_c3fd07b4-2f34-4ad8-bd4e-2749faf628eb_2200_dldesign_0_cycle1_af2pred (protein)
chain: SSEYSKKLAEDLKTFVKNIRDIAKESGDPAVVEQAKAVMAAFVTSEEAGVAAAKKLEAYTKETTNPALAAKAATAYDALKNIADG
B37: design_602_0a1f3d3d-7d26-454b-9b34-ebe8ef9bc7d4_1202_dldesign_0_cycle1_af2pred (protein)
chain: DEVEKILKEALEKMEEYKKKALEEAAKKDPETSKKLTELIEKRFEKREKELKEEMKKNKNDPEKAKRIGFHAVARAEITYEQAKLA
B38: design_602_0a1f3d3d-7d26-454b-9b34-ebe8ef9bc7d4_227_dldesign_0_cycle1_af2pred (protein)
chain: GAAAKAEAAKLAHESNEAKAEAVAHPEKAAEEAKKIKERLKELEKKAKEAPAEVAKYYAKAAKIAKKNLEEAKKVAEEAKA

Each binder was assayed against VTCN1, Q7Z7D3.
Chain of VTCN1, Q7Z7D3 (Q7Z7D3 whole entry): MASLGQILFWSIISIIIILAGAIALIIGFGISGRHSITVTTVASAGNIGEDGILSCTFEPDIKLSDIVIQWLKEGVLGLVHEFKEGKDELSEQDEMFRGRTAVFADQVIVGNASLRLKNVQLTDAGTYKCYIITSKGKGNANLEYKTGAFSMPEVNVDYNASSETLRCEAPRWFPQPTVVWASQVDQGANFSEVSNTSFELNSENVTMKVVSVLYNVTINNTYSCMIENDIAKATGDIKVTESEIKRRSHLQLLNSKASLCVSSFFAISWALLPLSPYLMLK

| Binder | binding in a display sort |
| --- | --- |
| B1 | not found (inactive) |
| B2 | not found (inactive) |
| B3 | not found (inactive) |
| B4 | not found (inactive) |
| B5 | not found (inactive) |
| B6 | not found (inactive) |
| B7 | not found (inactive) |
| B8 | not found (inactive) |
| B9 | not found (inactive) |
| B10 | not found (inactive) |
| B11 | not found (inactive) |
| B12 | not found (inactive) |
| B13 | not found (inactive) |
| B14 | not found (inactive) |
| B15 | not found (inactive) |
| B16 | not found (inactive) |
| B17 | not found (inactive) |
| B18 | not found (inactive) |
| B19 | not found (inactive) |

| Binder | binding in a display sort |
| --- | --- |
| B20 | not found (inactive) |
| B21 | not found (inactive) |
| B22 | not found (inactive) |
| B23 | not found (inactive) |
| B24 | not found (inactive) |
| B25 | not found (inactive) |
| B26 | not found (inactive) |
| B27 | not found (inactive) |
| B28 | not found (inactive) |
| B29 | not found (inactive) |
| B30 | binds (active) |
| B31 | not found (inactive) |
| B32 | not found (inactive) |
| B33 | not found (inactive) |
| B34 | not found (inactive) |
| B35 | not found (inactive) |
| B36 | not found (inactive) |
| B37 | not found (inactive) |
| B38 | not found (inactive) |
